Assay results published in PubChem BioAssay (NCI).
The panel holds about 83,000 compounds, 20% with a hit somewhere; the sample as a whole holds those more often.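 Plates (96-well) were seeded with cells, treated with compound at one concentration, and incubated for 48 hours before percent growth was determined.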 Calls of active or inactive are those of the source. Rule for the calls: active = growth percent below 10; inactive = the rest.

How the values were obtained:
Test in all cases: NCI-60 one-dose screen, 48 h (100 = growth as untreated, 0 = no growth, -100 = all killed)
Settings in all cases: 10 µM unless noted
T-47D breast = test system: T-47D breast
BT-549 breast = test system: BT-549 breast
MDA-MB-435 melanoma = test system: MDA-MB-435 melanoma
SW-620 colon = test system: SW-620 colon
MCF7 breast = test system: MCF7 breast
HCT-116 colon = test system: HCT-116 colon
HCC-2998 colon = test system: HCC-2998 colon
KM12 colon = test system: KM12 colon

Measured: growth

COc1cccc(N2CCN(c3ncnc4c3[nH]c3ccc(F)cc34)C[C@H]2C)c1
active: BT-549 breast -3.9%
inactive: T-47D breast 14.6% | MDA-MB-435 melanoma 19.4% | SW-620 colon 95.9% | MCF7 breast 37.2% | HCT-116 colon 41.9% | HCC-2998 colon 96.8% | KM12 colon 54.5%

O=C(CN1CCN(c2cc(=O)n(-c3ccccc3)c3ccccc23)CC1)Nc1cccc(C(F)(F)F)c1
inactive: T-47D breast 19.7% | BT-549 breast 66.6% | MDA-MB-435 melanoma 61.4% | SW-620 colon 75% | MCF7 breast 29.1% | HCT-116 colon 42.6% | HCC-2998 colon 84.8% | KM12 colon 65.1%

CN(C)CCNC(=O)c1ccc(-c2nc3ccc4[nH]ncc4c3c3c2CCC3)cc1
active: BT-549 breast -19.5% | SW-620 colon 3.38% | MCF7 breast 1.36% | HCT-116 colon 2.43% | HCC-2998 colon 2.85% | KM12 colon 4.08%
inactive: T-47D breast 32.8% | MDA-MB-435 melanoma 22.2%

NC(N)=Nc1ccc(Oc2cccc(Nc3ccc(Br)c(C(F)(F)F)c3)c2)cc1
active: MDA-MB-435 melanoma 8.6% | SW-620 colon -31% | MCF7 breast -1.08% | HCT-116 colon -25% | HCC-2998 colon -28.1% | KM12 colon -27.2%
inactive: T-47D breast 22.4% | BT-549 breast 42.7%

O=C(O)c1ccc(-n2cc(CNc3cc(F)c(F)c(F)c3)c(-c3cccc(F)c3)n2)cc1
inactive: T-47D breast 81.6% | BT-549 breast 107% | MDA-MB-435 melanoma 99.8% | SW-620 colon 105% | MCF7 breast 41% | HCT-116 colon 86.2% | HCC-2998 colon 87.5% | KM12 colon 96.8%

COc1ccc(-c2nc(C(Cl)Cl)nc3cc(-c4ccccc4)nn23)cc1
active: MDA-MB-435 melanoma -30.3% | SW-620 colon -23.9% | HCT-116 colon 1.5% | HCC-2998 colon -37.8% | KM12 colon -2.28%
inactive: T-47D breast 45.8% | BT-549 breast 38.4% | MCF7 breast 29.3%

CCn1c(SCC(=O)Nc2cccc(C(=O)/C=C/c3ccc(Br)cc3)c2)nc2ccccc2c1=O
inactive: T-47D breast 90.7% | BT-549 breast 85.7% | MDA-MB-435 melanoma 99.2% | SW-620 colon 80.9% | MCF7 breast 21.5% | HCT-116 colon 28.4% | HCC-2998 colon 95.3% | KM12 colon 96.5%

CNC(=O)c1c(NC(=O)c2ccccc2C(F)(F)F)sc2c1CCC(=O)C2
active: T-47D breast 9.8% | HCT-116 colon 8.16%
inactive: BT-549 breast 27.2% | MDA-MB-435 melanoma 37.5% | SW-620 colon 21% | MCF7 breast 13.9% | HCC-2998 colon 62% | KM12 colon 18.5%

Cc1ccc(NC(=O)N[C@@H](Cc2cc(F)cc(F)c2)C(=O)NC2C(=O)N3C[C@H](O)C[C@H]3C(=O)N3CCCC[C@H]3C(=O)N[C@@H](CO)C(=O)N3C[C@H](C)C[C@H]3C(=O)O[C@H]2C)c(F)c1 (stereo not given in full)
inactive: T-47D breast 32.5% | BT-549 breast 43.5% | MDA-MB-435 melanoma 23.1% | SW-620 colon 44.6% | MCF7 breast 18.1% | HCT-116 colon 18.1% | HCC-2998 colon 31.2% | KM12 colon 45.3%

COc1ccc(-c2nc3ccc(-c4nnc(SCC(=O)Nc5ccc(C(=O)/C=C/c6ccc(Cl)cc6)cc5)o4)cc3[nH]2)cc1
inactive: T-47D breast 92.8% | BT-549 breast 98.2% | MDA-MB-435 melanoma 99.3% | SW-620 colon 97% | MCF7 breast 78% | HCT-116 colon 100% | HCC-2998 colon 115% | KM12 colon 103%

NS(=O)(=O)c1ccc(-n2cc(-c3cccc(NC(=O)c4ccc(N5CCOCC5)c(C(F)(F)F)c4)c3)nn2)cc1
inactive: BT-549 breast 73.2% | MDA-MB-435 melanoma 62.9% | SW-620 colon 64.5% | MCF7 breast 36.9% | HCT-116 colon 32.5% | HCC-2998 colon 66% | KM12 colon 25.8%
active: T-47D breast 4.61%

COc1cc2nc(Cl)nc(Nc3cccc(C4=Nc5c(N)nc(N)nc5NC(c5ccc(F)cc5)C4)c3)c2cc1OC (stereo not given)
active: MCF7 breast -5.06% | HCT-116 colon -41.7%
inactive: T-47D breast 63.7% | BT-549 breast 78.1% | MDA-MB-435 melanoma 77.2% | SW-620 colon 12.7% | HCC-2998 colon 22.9% | KM12 colon 34.1%

COc1ccc(-n2c(/C=C3\C(=O)Nc4ccccc43)ccc2CO)cc1
inactive: T-47D breast 88.8% | BT-549 breast 100% | MDA-MB-435 melanoma 94.8% | SW-620 colon 98.6% | MCF7 breast 93.3% | HCT-116 colon 95.6% | HCC-2998 colon 113% | KM12 colon 19.3%

O=C(CNc1nc(-c2cccc([N+](=O)[O-])c2)cs1)Nc1cccc(Cl)c1
inactive: T-47D breast 100% | BT-549 breast 91.7% | MDA-MB-435 melanoma 105% | SW-620 colon 105% | MCF7 breast 91.3% | HCT-116 colon 112% | HCC-2998 colon 115% | KM12 colon 100%

CC(c1ccccc1)N1CSc2nc3ncncc3n2C1 (stereo not given)
active: MCF7 breast 5.38%
inactive: T-47D breast 34% | BT-549 breast 59% | MDA-MB-435 melanoma 23.5% | SW-620 colon 41.1% | HCT-116 colon 19.2% | HCC-2998 colon 23.8% | KM12 colon 21.8%

COc1ccc(Cn2cc3c(c2-c2cc(OC)c(OC)c(OC)c2)CCc2c(CN4CCOCC4)noc2-3)cc1
inactive: T-47D breast 61.5% | BT-549 breast 76.8% | SW-620 colon 30.4% | MCF7 breast 16.8% | HCT-116 colon 13.4% | HCC-2998 colon 21.3% | KM12 colon 16.9%
active: MDA-MB-435 melanoma -19.9%

COc1cc(-c2ccc3ncnc(NCc4ccccc4)c3c2)cnc1OC
inactive: BT-549 breast 57.2% | MDA-MB-435 melanoma 77.1% | SW-620 colon 74.6% | MCF7 breast 27% | HCT-116 colon 78.1% | HCC-2998 colon 73.2% | KM12 colon 95.2%
active: T-47D breast 2.37%

C/C(=N\O)[C@H]1C[C@]23CC[C@]4(C)[C@H](CC[C@@H]5[C@@]6(C)CC/C(=N/O)C(C)(C)[C@@H]6CC[C@]54C)[C@H]2[C@H](C)C1(C)OC3
inactive: T-47D breast 108% | BT-549 breast 107% | MDA-MB-435 melanoma 97.2% | SW-620 colon 99.9% | MCF7 breast 93.3% | HCT-116 colon 97.2% | HCC-2998 colon 115% | KM12 colon 102%

Cc1ccc(C(=O)NN2C(=O)/C(=C/C=C/c3ccco3)SC2=S)cc1
inactive: T-47D breast 95.4% | BT-549 breast 137% | MDA-MB-435 melanoma 90.7% | SW-620 colon 106% | MCF7 breast 82% | HCT-116 colon 98.2% | HCC-2998 colon 107% | KM12 colon 102%

O=C1/C(=C/C=C/c2ccco2)SC(=S)N1C1CCCCC1
inactive: T-47D breast 68.8% | BT-549 breast 111% | MDA-MB-435 melanoma 85.3% | SW-620 colon 92.2% | MCF7 breast 54.3% | HCT-116 colon 99.8% | HCC-2998 colon 97.3% | KM12 colon 96.9%

COc1ccc(NC(=O)CSc2nnc(-c3ccc4nc(-c5ccccc5)[nH]c4c3)o2)cc1
inactive: T-47D breast 94.7% | BT-549 breast 93.5% | MDA-MB-435 melanoma 100% | SW-620 colon 104% | MCF7 breast 86.2% | HCT-116 colon 102% | HCC-2998 colon 114% | KM12 colon 99.4%

COc1ccc2[nH]cc(/C=N/Nc3nc4ccccc4s3)c2c1
inactive: BT-549 breast 58.7% | MDA-MB-435 melanoma 66.2% | SW-620 colon 74.7% | MCF7 breast 22.5% | HCT-116 colon 46.8% | HCC-2998 colon 41% | KM12 colon 13.6%
active: T-47D breast 2.18%

CCOC(=O)c1c(NC(=O)c2ccccc2C(F)(F)F)sc2c1CCC(=O)C2
inactive: T-47D breast 15% | BT-549 breast 11.1% | MDA-MB-435 melanoma 72.6% | SW-620 colon 14.9% | MCF7 breast 78.5% | HCT-116 colon 11% | HCC-2998 colon 65.2%
active: KM12 colon 7.7%

CC(C)C[C@@H]1N[C@@]2(C(=O)Nc3ccccc32)[C@@H](c2ccc(F)cc2)[C@@H]1C(=O)c1ccc(O)cc1
inactive: T-47D breast 76.5% | BT-549 breast 113% | MDA-MB-435 melanoma 102% | SW-620 colon 101% | MCF7 breast 92.5% | HCT-116 colon 86.7% | HCC-2998 colon 108% | KM12 colon 96.1%

C=CCn1c(SCC(=O)Nc2ccc(C(=O)/C=C/c3cc(OC)c(OC)c(OC)c3)cc2)nnc1-c1c[nH]c2ccccc12
active: MDA-MB-435 melanoma 5.25% | SW-620 colon -0.994% | MCF7 breast -30.8% | HCT-116 colon -66.1% | HCC-2998 colon -28%
inactive: T-47D breast 49% | BT-549 breast 47.2% | KM12 colon 30.4%

CCCCNNC(=O)c1ccc(-c2cccc(F)c2F)cc1
active: T-47D breast 3.16%
inactive: BT-549 breast 58.6% | MDA-MB-435 melanoma 25.4% | SW-620 colon 20.7% | MCF7 breast 15.9% | HCT-116 colon 13.9% | HCC-2998 colon 37.9% | KM12 colon 44.6%

Cc1ccc2c(c1)Oc1nc(N)c(C#N)c(N)c1C2Sc1ccc(F)cc1 (stereo not given)
active: T-47D breast -47.1% | BT-549 breast -88.4% | MDA-MB-435 melanoma -93.6% | SW-620 colon -63.6% | MCF7 breast -59.7% | HCT-116 colon -89.9% | HCC-2998 colon -90.9% | KM12 colon -91.4%

N#Cc1c(Nc2ccccc2)nn2c(-c3ccc([N+](=O)[O-])cc3)ccnc12
inactive: T-47D breast 110% | BT-549 breast 99.5% | MDA-MB-435 melanoma 97.4% | SW-620 colon 103% | MCF7 breast 93.2% | HCT-116 colon 99.3% | HCC-2998 colon 106% | KM12 colon 102%

C=C(C=O)[C@@H]1CC[C@]2(C)[C@H](CC=C3[C@H]4[C@@H](C)[C@H](C)CC[C@]4(C(=O)OC)CC[C@]32C)[C@@]1(C)CCC#N
active: MDA-MB-435 melanoma -7.24% | SW-620 colon 0.12% | MCF7 breast -20.1% | HCT-116 colon -57.8% | HCC-2998 colon -48.8% | KM12 colon -4.32%
inactive: T-47D breast 22.4% | BT-549 breast 12%

N#Cc1ccccc1Cn1c2nc(=N)c3ccccc3c-2nc2ccccc21
inactive: T-47D breast 66.8% | BT-549 breast 88% | MDA-MB-435 melanoma 70% | SW-620 colon 54.6% | MCF7 breast 34.7% | HCT-116 colon 46.9% | HCC-2998 colon 60.2% | KM12 colon 60.7%
